# IDE exosite FP: insulin-degrading enzyme (human) exo-site inhibition; purified IDE, FL-6b probe fluorescence polarization; active compounds read low; z-score at 20 µM; hit rate 6.3% among 17,000;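 active = z-score of -3 or lower, meaning strong loss of probe binding signal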;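 also: His-tagged human IDE residues 42-1019 made in E. coli with 30 nM FL-6b probe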
# Target sequence (P14735 42-1019 limits assumed): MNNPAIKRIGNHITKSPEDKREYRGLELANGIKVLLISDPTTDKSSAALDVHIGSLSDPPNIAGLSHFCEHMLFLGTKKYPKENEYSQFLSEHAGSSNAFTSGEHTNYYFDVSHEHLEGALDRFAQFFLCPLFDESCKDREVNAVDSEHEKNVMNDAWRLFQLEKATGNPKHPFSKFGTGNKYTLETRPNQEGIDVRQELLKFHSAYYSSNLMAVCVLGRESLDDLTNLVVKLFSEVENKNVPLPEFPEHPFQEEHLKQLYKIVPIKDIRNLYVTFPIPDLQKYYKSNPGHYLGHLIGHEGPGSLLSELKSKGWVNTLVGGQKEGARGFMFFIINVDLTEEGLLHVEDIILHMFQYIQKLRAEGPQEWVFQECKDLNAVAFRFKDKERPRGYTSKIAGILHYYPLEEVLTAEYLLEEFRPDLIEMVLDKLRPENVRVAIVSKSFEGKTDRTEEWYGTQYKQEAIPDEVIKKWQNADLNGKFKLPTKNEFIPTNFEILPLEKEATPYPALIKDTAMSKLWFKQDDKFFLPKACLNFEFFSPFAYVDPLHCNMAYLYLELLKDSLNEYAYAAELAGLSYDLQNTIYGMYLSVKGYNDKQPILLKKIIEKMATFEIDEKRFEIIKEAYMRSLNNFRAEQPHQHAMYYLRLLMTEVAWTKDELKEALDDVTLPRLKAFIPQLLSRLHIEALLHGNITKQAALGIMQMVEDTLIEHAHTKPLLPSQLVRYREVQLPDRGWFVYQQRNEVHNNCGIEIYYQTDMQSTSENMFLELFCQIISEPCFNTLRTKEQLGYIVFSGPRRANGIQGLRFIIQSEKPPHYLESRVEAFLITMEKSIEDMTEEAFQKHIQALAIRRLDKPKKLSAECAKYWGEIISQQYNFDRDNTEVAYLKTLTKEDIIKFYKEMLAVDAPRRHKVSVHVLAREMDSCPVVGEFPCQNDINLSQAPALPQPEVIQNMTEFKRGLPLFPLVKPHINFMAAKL
# An asterisk follows results filed as active; ! = repeats disagree. This is one part of a sample in which hits are shown more often than they occur.
SMILES,IDE exosite FP
C[C@@H]1CN([C@H](C)CO)C(=O)c2cc(N(C)C)ccc2O[C@H]1CN(C)Cc1ccc(Oc2ccccc2)cc1,-0.23
O=C(CC1CC1)N1CC(=O)N2[C@H](C1)[C@@H](c1ccc(-c3ccccc3)cc1)[C@@H]2CO,-8.9*
O=C(C[C@@H]1CC[C@H]2[C@@H](COC[C@@H](O)CN2CCC(F)(F)F)O1)NCC1CC1,-0.71
COc1cccc(-c2ccc([C@H]3[C@H](CO)N4C(=O)CN(C(=O)CN5CCOCC5)C[C@@H]34)cc2)c1,-3.4*
O=C(Nc1cccc(F)c1)N1CC(=O)N2[C@H](CO)[C@@H](c3ccc(-c4ccccc4F)cc3)[C@H]2C1,2.1
O=C(c1cccc(F)c1)N1C[C@H]2[C@@H](c3ccccc31)[C@@H](CO)N2Cc1cocn1,2.1
CCS(=O)(=O)NCC[C@@H]1CC[C@@H](NS(=O)(=O)c2ccccc2C)[C@@H](CO)O1,1.4
CCS(=O)(=O)N1CCCCN2[C@H](CO)[C@H](c3ccc(-c4ccccc4)cc3)[C@@H]2C1,2.3
OC[C@@H]1[C@H](c2ccc(-c3ccccc3F)cc2)[C@H]2CN(Cc3ccncc3)CCCCN12,0.71
CC(C)C#Cc1ccc([C@H]2[C@@H](CO)N3CCCCN(C(=O)NC(C)C)C[C@H]23)cc1,-1.8
COc1ccc(-c2ccccc2[C@H]2[C@@H](CO)N(C(=O)C3CC3)[C@H]2C#N)cc1,4
COc1ccc(-c2ccc([C@@H]3[C@@H](CO)N(C(=O)C4CCCCC4)[C@H]3C#N)cc2)cc1,1.6
O=C(Cc1ccncc1)NCC[C@@H]1CC[C@@H](NS(=O)(=O)c2ccccc2Cl)[C@H](CO)O1,-0.088
CCC(=O)N1CC(=O)N2[C@@H](CO)[C@H](c3ccc(C#Cc4cccc(OC)c4)cc3)[C@@H]2C1,-9.1*
O=C(NC1CCCC1)N1CCCCN2[C@@H](CO)[C@H](c3ccc(/C=C/c4ccccc4)cc3)[C@@H]2C1,-15*
COCC(=O)N1[C@H](CO)[C@H](c2ccc(-c3ccccc3OC)cc2)C12CN(C(C)=O)C2,-3
N#C[C@H]1[C@@H](c2ccccc2-c2cccc(F)c2)[C@@H](CO)N1C(=O)C1CC1,0.78
OC[C@H]1[C@@H](c2ccc(-c3cccc(F)c3)cc2)[C@H]2CN(Cc3cncnc3)CCCCN21,1.4
Cc1cc(C(=O)Nc2ccc3c(c2)C(=O)N(C)[C@H]2CC[C@@H](CC(=O)O)O[C@H]2CO3)no1,0.8
CS(=O)(=O)N1CC(=O)N2[C@H](CO)[C@H](c3ccc(C#Cc4ccc(F)cc4)cc3)[C@@H]2C1,-0.86
O=C(CN1CCOCC1)N1CCCCN2[C@H](C1)[C@@H](c1ccc(-c3ccccc3F)cc1)[C@@H]2CO,-1.4
CCCNC(=O)N1C[C@@H]2N[C@H](C1)C2c1ccc(-c2cccc(OC)c2)cc1 (stereo partly specified),-3.9*!
C[C@H](O)C#Cc1ccc([C@H]2[C@@H](CO)N3CCCCN(C(=O)c4cccc(F)c4)C[C@@H]23)cc1,1.9
C[C@H]1CC=CC[C@H](c2cccc(Cl)c2)NC(=O)[C@H](Cc2ccccc2)N(C)C(=O)c2ccccc2O1 (mixture of isomers),-0.43
O=C(c1cccc(F)c1)N1CC(=O)N2[C@H](C1)[C@H](c1ccc(C#Cc3ccc(F)cc3)cc1)[C@@H]2CO,1.5
SMILES,IDE exosite FP
O=C(C[C@H]1CC[C@@H]2NC[C@@H](O)COC[C@H]2O1)NCc1ccc2c(c1)OCO2,1
N#C[C@H]1[C@@H](c2ccc(-c3ccccc3F)cc2)[C@H](CO)N1C(=O)C1CCC1,-0.67
O=C(Nc1cccc(F)c1)N1CCCCN2[C@@H](CO)[C@H](c3ccc(C#Cc4ccccc4)cc3)[C@@H]2C1,-3.5*
COc1cccc(S(=O)(=O)Nc2ccc3c(c2)C(=O)N(C)[C@H]2CC[C@@H](CC(=O)NCC4CCCCC4)O[C@@H]2CO3)c1,-3.2*
CO[C@H](CN(C)C(=O)c1cc(Cl)cc(Cl)c1)[C@@H](C)CN(C(=O)Nc1ccc(F)cc1)[C@H](C)CO,-0.56
CCN(C[C@@H]1[C@@H](c2ccccc2)[C@H](CO)N1CC1CC1)C(=O)c1ccccn1,1.1
Cc1ccccc1-c1ccc(C2[C@@H]3CN(C(=O)C4CCOCC4)C[C@H]2N3)cc1 (stereo partly specified),-7.7*!
CN(C[C@@H]1N[C@@H](CO)[C@@H]1c1ccc(C2=CCCC2)cc1)S(C)(=O)=O,2.5
N#C[C@@H]1[C@@H](c2ccccc2)[C@H](CO)N1C(=O)Cc1ccccn1,-0.48
COCC(=O)N1CCCCN2[C@H](CO)[C@@H](c3ccc(-c4ccc(C)cc4)cc3)[C@@H]2C1,1.2
COc1cccc(C#Cc2ccc([C@H]3[C@@H](CO)N4C(=O)CN(C(=O)Cc5ccccc5)C[C@@H]34)cc2)c1,1.4
CC(C)N(C[C@H]1N[C@H](CO)[C@@H]1c1ccccc1)C(=O)CN1CCOCC1,7.2
O=S(=O)(c1ccccc1F)N1CCCCN2[C@@H](CO)[C@H](c3ccc(-c4cccnc4)cc3)[C@@H]2C1,2.2
COCC(=O)N1CC(=O)N2[C@@H](CO)[C@H](c3ccc(-c4ccccc4)cc3)[C@@H]2C1,-0.89
C[C@H]1CN([C@@H](C)CO)C(=O)c2cc(NC(=O)NC3CCCCC3)ccc2O[C@H]1CN(C)S(C)(=O)=O,1.6
COc1ccc(-c2ccc([C@@H]3[C@H](C#N)N(C(=O)NC(C)C)[C@H]3CO)cc2)cc1,0.084
COCC(=O)Nc1ccc2c(c1)C(=O)N(C)C[C@@H](OC)[C@@H](C)CN(C(=O)c1ccncc1)[C@@H](C)CO2,1.4
N#C[C@@H]1[C@H](c2ccc(-c3cccc(F)c3)cc2)[C@H](CO)N1S(=O)(=O)c1cccc(F)c1,2.3
COc1ccccc1-c1ccc([C@@H]2[C@@H](C#N)N(C(=O)C3CCCCC3)[C@@H]2CO)cc1,-14*
C/C=C/c1ccc([C@H]2[C@H]3CN(C(=O)Nc4cc(F)ccc4F)CCCCN3[C@H]2CO)cc1,1.1
CCCNC(=O)N1[C@@H](C#N)[C@H](c2ccccc2)[C@@H]1CO,3.5
CO[C@@H]1CN(C)C(=O)c2cc(NC(C)=O)ccc2OC[C@@H](C)N(Cc2ccncc2)C[C@@H]1C,0.27
CN(C)CC(=O)N1[C@H](CO)[C@H](c2ccc(/C=C/c3ccccc3)cc2)[C@@H]1C#N,-1.5
Cc1ccccc1-c1ccc([C@@H]2[C@@H](CO)N3CCCCN(S(=O)(=O)Cc4ccccc4)C[C@H]23)cc1,0.96
C/C=C/c1ccc([C@H]2[C@@H](CO)N3C(=O)CN(Cc4ccc(C)cc4)C[C@H]23)cc1,3.9
CN(C)C(=O)c1cccc(-c2ccc([C@H]3[C@@H](CO)N(C(=O)C4CC4)[C@H]3C#N)cc2)c1,1.5
CN(Cc1cncnc1)C[C@@H]1N[C@H](CO)[C@@H]1c1ccc(-c2ccc(C#N)cc2)cc1,8
CN(C[C@@H]1N[C@H](CO)[C@@H]1c1ccc(C2=CCCC2)cc1)S(C)(=O)=O,5.4
CCCNC(=O)N1CC(=O)N2[C@H](CO)[C@H](c3ccc(C#Cc4ccccc4)cc3)[C@H]2C1,-1.1
